# Source: PubChem BioAssay (NCATS)
# Records with an inconclusive call do not appear. Entries that show only a call come without a potency. Active and inactive are the calls of the source. Unless noted, calls come from the whole dose curve; as a rule, active = well fitted curve in the direction sought with a large enough effect; inconclusive = small, poorly fitted or top-dose-only effect, or another doubt; inactive = no such curve, though single readings can be large; an effect the other way counts as inactive or inconclusive.
# Columns and labels:
# [1] = biological target: Voltage-gated inwardly rectifying potassium channel KCNH2 (Homo sapiens) (UniProt Q12809); assay: qHTS Assay for Small Molecule Inhibitors of the Human hERG Channel Activity (AID 588834);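 note: lower thallium flux fluorescence means stronger hERG block; nearly all actives have a fitted effect of over 50% in size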; note: potency is the fitted concentration of half-maximal effect
# Outline: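 Step 1: BacMam hERG transduction of U2OS, 4 hrs RT. Step 2: overnight 37 °C, plate 2000 cells/well, 4 hr. Step 3: FluxOR load, compound 10 min, stimulate, read fluorescence.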
# [2] = S16 Schwann cell PMP22 intronic element firefly luciferase assay (AID 624032); note: nearly all actives have a fitted effect of over 30% in size; note: potency is the fitted concentration of half-maximal effect
# Outline: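 Rat S16 Schwann cells stably carrying a PMP22 intronic element-driven Fluc reporter were seeded overnight, then exposed to compounds for 24 h at 37 °C. Luminescence was normalized to PTC124 (positive control) and DMSO (0% activity).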
# [3] = S16 Schwann cell PMP22 intronic element beta-lactamase assay (AID 624044; calls by dose curve; note: nearly all actives have a fitted effect of over 15% in size)
# Outline: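 Beta-lactamase reporter under a PMP22 intronic regulatory element in stable S16 rat Schwann cells; 24 h compound exposure. 460 nm blue signal normalized between DMSO (0%) and potassium clavulanate, with 535 nm FRET tracking viability; curves classed by r2 and response.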
# [4] = biological target: Glutaminase kidney isoform, mitochondrial (Homo sapiens) (UniProt O94925); assay: qHTS for Inhibitors of Glutaminase (GLS): LOPAC Validation (AID 624146); note: nearly all actives have a fitted effect of over 60% in size; note: potency is the fitted concentration of half-maximal effect
# Outline: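 hKGA in 45 mM KH2PO4 (pH 8.2), 0.02% Tween-20 with compound, then 1mM L-Glutamine (stock as added) plus glutamate oxidase/HRP/Amplex red coupling mix. Fluorescence read initially and after 30 min at RT; signal change reflects glutamate formation.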
# [5] = qHTS of Trypanosoma Brucei Inhibitors: LOPAC Validation (AID 624147)
# Outline: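 TbPYK + substrate in 50 mM TEA pH 7.2, 100 mM KCl, 10 mM MgCl2, 0.05% BSA, 0.01% Tween-20; cpd pinned; ADP 130 uM final; 45 min RT; Kinase-Glo Plus 10 min; luminescence endpoint.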
# [6] = biological target: Glucagon-like peptide 1 receptor (Homo sapiens) (UniProt P43220); assay: qHTS of GLP-1 Receptor Agonists: LOPAC Validation (AID 624148);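 note: higher luminescence signal means agonism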
# Outline: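 HEK293 cells stably co-expressing a cAMP-responsive luciferase reporter and a hypersensitive GLP-1R were plated 12 h at 37 °C and exposed to compounds for 4-6 hr at 37 °C, 5% CO2. Luminescence was read 12 min after adding detection reagent.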
# [7] = qHTS of Nrf2 Activators: LOPAC Validation (AID 624149)
# Outline: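 Luciferase signal from ARE activation, read with Steady-Glo after 30 min at room temperature. Compounds were pin-transferred onto AREc32_Fluc cells (1000/well, OPTI-MEM/5% FBS, seeded overnight) and left 24 hr at 37 deg C.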
# [8] = HTS Assay for Allosteric Antagonists of the Human D2 Dopamine Receptor: Hit Validation in HTRF (AID 624455);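 note: stable D1 dopamine receptor cell line scored for blocking the D1 response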
# Outline: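 Inhibition of the D1-mediated response was measured by HTRF. Cells used were a line stably expressing the D1 dopamine receptor.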
# [9] = S16 Schwann cell viability assay (CellTiter-Glo assay) (AID 624031);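 note: cellular ATP luminescence as a viability measure; series mostly up to about 58 µM; nearly all actives have a fitted effect of over 70% in size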
# Outline: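 Native S16 rat Schwann cells in DMEM/10% FBS without phenol red were incubated overnight, then exposed to compounds for 24 h at 37 °C/5% CO2. Viability was read as ATP luminescence (CellTiter-Glo), normalized to no-cell wells and DMSO (0%).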
# [10] = biological target: Luciferin 4-monooxygenase (Photinus pyralis) (UniProt P08659); assay: Biochemical firefly luciferase enzyme assay for NPC (AID 624030);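 note: purified P. pyralis luciferase at 10 nM with luciferin and ATP substrate; series mostly up to about 59 µM; nearly all actives have a fitted effect of over 70% in size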
# Outline: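 Counter-screen for direct inhibition of the luciferase enzyme by approved-drug library compounds, run at 10 nM enzyme in 50 mM Tris acetate (final). Luminescence was read within 5 min of enzyme-buffer addition and normalized to PTC124 versus DMSO (0%).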
# Sequence of Glutaminase kidney isoform, mitochondrial (Homo sapiens) (O94925 whole entry, looked up, canonical isoform): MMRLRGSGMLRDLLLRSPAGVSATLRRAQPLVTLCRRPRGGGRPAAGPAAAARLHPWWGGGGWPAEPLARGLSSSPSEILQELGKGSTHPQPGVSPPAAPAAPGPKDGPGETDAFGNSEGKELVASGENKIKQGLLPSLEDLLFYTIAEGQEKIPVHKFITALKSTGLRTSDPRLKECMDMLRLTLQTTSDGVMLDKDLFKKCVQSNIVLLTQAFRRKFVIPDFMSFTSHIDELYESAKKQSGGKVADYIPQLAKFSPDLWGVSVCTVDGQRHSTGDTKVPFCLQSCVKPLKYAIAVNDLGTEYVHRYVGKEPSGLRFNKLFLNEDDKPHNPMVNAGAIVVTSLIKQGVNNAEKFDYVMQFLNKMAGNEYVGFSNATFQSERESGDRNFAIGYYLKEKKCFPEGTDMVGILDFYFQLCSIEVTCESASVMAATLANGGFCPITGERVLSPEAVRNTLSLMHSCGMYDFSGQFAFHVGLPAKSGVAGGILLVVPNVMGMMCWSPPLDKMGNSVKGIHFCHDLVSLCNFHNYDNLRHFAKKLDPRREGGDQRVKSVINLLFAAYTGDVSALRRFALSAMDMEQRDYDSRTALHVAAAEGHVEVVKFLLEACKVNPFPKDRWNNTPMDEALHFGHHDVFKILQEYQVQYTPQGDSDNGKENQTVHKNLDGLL
# Sequence of Luciferin 4-monooxygenase (Photinus pyralis) (P08659 whole entry, looked up): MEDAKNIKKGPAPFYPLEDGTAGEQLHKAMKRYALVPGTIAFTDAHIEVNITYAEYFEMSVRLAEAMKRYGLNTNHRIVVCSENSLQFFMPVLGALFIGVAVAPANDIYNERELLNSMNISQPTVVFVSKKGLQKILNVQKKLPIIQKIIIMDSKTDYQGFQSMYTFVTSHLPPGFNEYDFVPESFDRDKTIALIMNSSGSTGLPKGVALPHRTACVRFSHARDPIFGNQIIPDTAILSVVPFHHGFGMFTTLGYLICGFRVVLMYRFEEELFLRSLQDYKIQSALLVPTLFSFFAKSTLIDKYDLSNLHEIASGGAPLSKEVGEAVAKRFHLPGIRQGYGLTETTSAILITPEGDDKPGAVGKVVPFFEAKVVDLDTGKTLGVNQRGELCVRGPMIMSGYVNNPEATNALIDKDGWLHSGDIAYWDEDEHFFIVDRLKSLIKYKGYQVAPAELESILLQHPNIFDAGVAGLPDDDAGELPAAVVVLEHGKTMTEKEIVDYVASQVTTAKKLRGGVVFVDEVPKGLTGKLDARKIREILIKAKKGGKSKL
# Sequence of Voltage-gated inwardly rectifying potassium channel KCNH2 (Homo sapiens) (Q12809 whole entry, looked up): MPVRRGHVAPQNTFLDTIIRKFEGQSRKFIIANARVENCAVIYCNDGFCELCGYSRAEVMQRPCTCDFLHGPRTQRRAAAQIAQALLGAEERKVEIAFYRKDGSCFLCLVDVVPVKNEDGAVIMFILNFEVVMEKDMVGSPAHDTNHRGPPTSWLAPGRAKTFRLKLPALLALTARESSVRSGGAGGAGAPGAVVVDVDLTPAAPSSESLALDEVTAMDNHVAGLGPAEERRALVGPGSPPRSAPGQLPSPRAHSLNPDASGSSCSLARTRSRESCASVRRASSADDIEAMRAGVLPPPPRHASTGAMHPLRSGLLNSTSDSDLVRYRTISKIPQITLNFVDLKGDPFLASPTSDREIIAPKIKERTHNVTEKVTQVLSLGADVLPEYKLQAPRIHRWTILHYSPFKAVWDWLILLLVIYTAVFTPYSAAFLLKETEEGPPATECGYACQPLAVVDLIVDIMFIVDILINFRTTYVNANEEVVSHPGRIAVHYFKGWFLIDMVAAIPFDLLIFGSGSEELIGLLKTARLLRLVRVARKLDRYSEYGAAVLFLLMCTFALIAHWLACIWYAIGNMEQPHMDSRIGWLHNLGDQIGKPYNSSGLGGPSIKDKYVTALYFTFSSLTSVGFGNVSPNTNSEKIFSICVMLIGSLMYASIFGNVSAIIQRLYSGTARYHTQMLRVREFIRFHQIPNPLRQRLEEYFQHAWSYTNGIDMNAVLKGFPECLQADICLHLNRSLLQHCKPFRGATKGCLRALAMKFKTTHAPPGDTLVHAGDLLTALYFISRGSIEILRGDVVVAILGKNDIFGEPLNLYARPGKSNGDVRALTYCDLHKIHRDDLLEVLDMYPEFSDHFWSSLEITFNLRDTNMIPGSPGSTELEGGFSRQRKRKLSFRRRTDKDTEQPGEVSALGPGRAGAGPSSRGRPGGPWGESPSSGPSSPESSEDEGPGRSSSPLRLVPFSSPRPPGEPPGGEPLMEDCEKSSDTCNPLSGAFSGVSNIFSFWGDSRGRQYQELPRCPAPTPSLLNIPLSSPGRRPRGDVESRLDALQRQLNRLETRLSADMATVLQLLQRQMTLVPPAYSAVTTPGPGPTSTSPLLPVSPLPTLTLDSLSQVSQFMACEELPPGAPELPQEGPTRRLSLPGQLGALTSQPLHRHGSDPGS
# Sequence of Glucagon-like peptide 1 receptor (Homo sapiens) (P43220 whole entry, looked up): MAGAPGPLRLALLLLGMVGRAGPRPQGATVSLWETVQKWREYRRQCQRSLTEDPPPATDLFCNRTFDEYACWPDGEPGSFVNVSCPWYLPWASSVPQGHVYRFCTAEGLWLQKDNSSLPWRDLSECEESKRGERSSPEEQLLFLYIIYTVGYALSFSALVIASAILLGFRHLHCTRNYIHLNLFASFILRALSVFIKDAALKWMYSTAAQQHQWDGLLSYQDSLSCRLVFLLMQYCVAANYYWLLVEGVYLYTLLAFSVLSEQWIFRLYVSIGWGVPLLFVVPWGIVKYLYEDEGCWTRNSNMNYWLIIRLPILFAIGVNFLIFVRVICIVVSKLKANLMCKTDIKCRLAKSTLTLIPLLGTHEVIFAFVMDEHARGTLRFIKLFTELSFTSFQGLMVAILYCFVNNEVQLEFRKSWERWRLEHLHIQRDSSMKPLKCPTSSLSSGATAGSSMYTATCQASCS
compound,measurement,setting,value
F/C(COc1ccc2c(c1)[nH]c1ccccc12)=C1/CN2CCC1CC2,Potency,[1],22.4 µM (active)
same,Potency,[2],inactive
same,Potency,[3],inactive
CC(=O)NBr,Potency,[1],inactive
same,Potency,[4],inactive
same,Potency,[5],inactive
same,outcome,[6],inactive
same,Potency,[7],inactive
same,Potency,[8],inactive
c1ccc2sc(SNC3CCCCC3)nc2c1,Potency,[1],inactive
same,Potency,[9],inactive
same,Potency,[2],inactive
same,Potency,[3],inactive
C[C@@H](Cc1ccccc1)NCCC(c1ccccc1)c1ccccc1,Potency,[1],0.631 µM (active)
same,Potency,[10],inactive
same,Potency,[2],inactive
same,Potency,[3],inactive
CCN(CCCl)Cc1ccccc1Br,Potency,[1],inactive
same,Potency,[4],inactive
same,Potency,[5],inactive
same,outcome,[6],inactive
same,Potency,[7],inactive
same,Potency,[8],inactive
CP(=O)(O)C1=CCNCC1,Potency,[1],inactive
same,Potency,[4],inactive
same,Potency,[5],inactive
same,outcome,[6],inactive
same,Potency,[7],inactive
same,Potency,[8],inactive
OC(c1ccccc1)(c1ccccc1)C1CN2CCC1CC2 (stereo not drawn),Potency,[1],3.55 µM (active)
same,Potency,[10],inactive
same,Potency,[9],inactive
same,Potency,[3],inactive
Clc1ccc(C2(Cn3cncn3)OCCO2)c(Cl)c1,Potency,[1],inactive
same,Potency,[10],inactive
same,Potency,[9],inactive
same,Potency,[3],inactive
NC(=O)c1ccc(OCC(O)CN2CC=C(c3ccc(F)cc3)CC2)cc1 (stereo not drawn),Potency,[1],7.94 µM (active)
same,Potency,[4],inactive
same,Potency,[5],inactive
same,outcome,[6],inactive
same,Potency,[7],inactive
same,Potency,[8],inactive
CC(C)(C)c1o[nH]c(=O)c1CC(N)C(=O)O (stereo not drawn),Potency,[1],inactive
same,Potency,[4],inactive
same,Potency,[5],inactive
same,outcome,[6],inactive
same,Potency,[7],inactive
same,Potency,[8],inactive
O=c1[nH]cc(N(CCCl)CCCl)c(=O)[nH]1,Potency,[1],inactive
same,Potency,[10],inactive
same,Potency,[9],inactive
same,Potency,[3],inactive
C=CCN1CCC23c4c5ccc(O)c4O[C@H]2C(=O)CC[C@@]3(O)C1C5 (stereo partly drawn),Potency,[1],inactive
same,Potency,[10],inactive
same,Potency,[9],inactive
same,outcome,[6],inactive
same,Potency,[7],inactive
same,Potency,[8],inactive
CCC(C)(S(=O)(=O)CC)S(=O)(=O)CC,Potency,[1],inactive
same,Potency,[10],inactive
same,Potency,[2],inactive
same,Potency,[3],inactive
C/C(=C\c1csc(C)n1)[C@@H]1C[C@@H]2O[C@]2(C)CCC[C@H](C)[C@H](O)[C@@H](C)C(=O)C(C)(C)[C@@H](O)CC(=O)O1,Potency,[1],inactive
same,Potency,[10],inactive
same,Potency,[2],0.0573 µM (active)
NCCc1c[nH]c2ccc(C(N)=O)cc12,Potency,[1],inactive
same,Potency,[4],inactive
same,Potency,[5],inactive
same,outcome,[6],inactive
same,Potency,[7],inactive
same,Potency,[8],inactive
CCC(=O)O[C@@](Cc1ccccc1)(c1ccccc1)[C@@H](C)CN(C)C,Potency,[1],inactive
same,Potency,[10],inactive
same,Potency,[9],inactive
same,Potency,[3],inactive
O=[N+]([O-])c1cc(O)c(O)c([N+](=O)[O-])c1,Potency,[1],inactive
same,Potency,[4],12.6 µM (active)
same,Potency,[5],inactive
same,outcome,[6],inactive
same,Potency,[7],inactive
same,Potency,[8],inactive
CC(N)c1cccc(Cl)c1Cl (stereo not drawn),Potency,[1],inactive
same,Potency,[4],inactive
same,Potency,[5],inactive
same,outcome,[6],inactive
same,Potency,[7],inactive
same,Potency,[8],inactive
O=C1CCCCC1CN1CCCCC1 (stereo not drawn),Potency,[1],inactive
same,Potency,[10],inactive
same,Potency,[9],inactive
same,Potency,[3],inactive
CC(C)NP(=O)(NC(C)C)OP(=O)(NC(C)C)NC(C)C,Potency,[1],inactive
same,Potency,[4],inactive
same,Potency,[5],inactive
same,outcome,[6],inactive
same,Potency,[7],inactive
same,Potency,[8],inactive
N[C@@H](Cn1oc(=O)[nH]c1=O)C(=O)O,Potency,[1],inactive
same,Potency,[4],inactive
same,Potency,[5],inactive
same,outcome,[6],inactive
same,Potency,[7],inactive
same,Potency,[8],inactive
CCCCCCC(C)(C)c1ccc([C@@H]2C[C@H](O)CC[C@H]2CCCO)c(O)c1,Potency,[1],8.91 µM (active)
same,Potency,[4],inactive
same,Potency,[5],inactive
same,outcome,[6],inactive
same,Potency,[7],inactive
same,Potency,[8],inactive
Nc1ccc(CCN2CCN(c3cccc(C(F)(F)F)c3)CC2)cc1,Potency,[1],2.24 µM (active)
same,Potency,[4],inactive
same,Potency,[5],inactive
same,outcome,[6],inactive
same,Potency,[7],inactive
same,Potency,[8],inactive
C=CCN1C[C@@H](C)N([C@H](c2ccc(C(=O)N(CC)CC)cc2)c2cccc(OC)c2)C[C@@H]1C,Potency,[1],4.47 µM (active)
same,Potency,[4],inactive
same,Potency,[5],inactive
same,outcome,[6],inactive
same,Potency,[7],inactive
same,Potency,[8],inactive
COc1ccc2c3c1O[C@H]1C(=O)CC[C@H]4[C@@H](C2)N(C)CC[C@]314,Potency,[1],inactive
same,Potency,[10],inactive
same,Potency,[9],inactive
same,Potency,[3],inactive
NCCCP(=O)(O)O,Potency,[1],inactive
same,Potency,[4],inactive
same,Potency,[5],inactive
same,outcome,[6],inactive
same,Potency,[7],inactive
same,Potency,[8],inactive
CCC1(c2ccccc2)C(=O)NC(=O)N(C(=O)c2ccccc2)C1=O (stereo not drawn),Potency,[1],inactive
same,Potency,[10],inactive
same,Potency,[9],inactive
same,Potency,[3],inactive
O=C(CCl)c1ccc(Oc2ccc(C(=O)CCl)cc2)cc1,Potency,[1],inactive
same,Potency,[9],inactive
same,Potency,[2],inactive
same,Potency,[3],inactive
COC([CH2][Hg])CNC(=O)c1ccccc1OCC(=O)O (stereo not drawn),Potency,[1],inactive
same,Potency,[9],inactive
O=C1CN=C(c2ccccc2)c2cc(Cl)ccc2N1CC1CC1,Potency,[1],inactive
same,Potency,[10],inactive
same,Potency,[9],inactive
same,Potency,[3],inactive
CC1OC1P(=O)(O)O (stereo not drawn),Potency,[1],inactive
same,Potency,[3],inactive
same,Potency,[4],inactive
O=[N+]([O-])c1cc(I)c(O)c(I)c1,Potency,[1],inactive
same,Potency,[9],inactive
same,Potency,[2],inactive
NC(=O)c1cc(N2CC2)c([N+](=O)[O-])cc1[N+](=O)[O-],Potency,[1],inactive
same,Potency,[4],inactive
same,Potency,[5],inactive
same,outcome,[6],inactive
same,Potency,[7],inactive
same,Potency,[8],inactive
